This is a sample that favours compounds with a hit; in the whole collection about 17% have one here.
TDP1 cell noCPT = qHTS for Inhibitors of human tyrosyl-DNA phosphodiesterase 1 (TDP1): qHTS in cells in absence of CPT | actives 15% (n = 420,000) | DT40 Tdp1-/- hTDP1 cells, no CPT, ATP luminescence, 48 h | Potency, µM (doses to about 46.2 µM), inactives show top-dose activity change, negative = growth inhibition, most hits filed as inhibitors; also: % is scaled to controls: 0 for no effect and ±100 for the full control effect; nearly all actives have a fitted effect of over 55% in size
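A cellular qHTS used chicken DT40 cells lacking endogenous Tdp1 but carrying stably transfected human TDP1. Compounds were applied without camptothecin, and cell growth kinetics were judged by ATP-dependent luminescence after ≥48 hr.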
TGFb SMAD3 inh = qHTS for Inhibitors of TGF-b. HepG2 CAGA-GFP TGF-b/SMAD3 reporter, GFP fluorescence, 18 h; TGF-beta stimulated, 500 pg/mL final. Potency, µM (highest dose often 46.1 µM), inactives show top-dose activity, negative = inhibition, actives largely listed as inhibitors. actives 1.2% (n = 410,000). AID 588855, 2011; also: % is scaled to controls: 0 for no effect and ±100 for the full control effect; nearly all actives have a fitted effect of over 65% in size
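HEPG2 CAGA-GFP, 1000 cells/well; 2 h settle, 37 C; cpd via pin tool; TGF-b 500 pg/mL final; 18 h, 37 C; GFP imaging ex488/em500-530; %Activity normalised to -TGF-b and +DMSO controls; CRC fit, curve class.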
TDP1 cell CPT = qHTS for Inhibitors of human tyrosyl-DNA phosphodiesterase 1 (TDP1): qHTS in cells in presence of CPT; Potency, µM (series often up to 46.2 µM), for the others: top-dose activity change, negative = growth inhibition, usual class: inhibitors; actives 12% (n = 420,000); chicken DT40 Tdp1-/-;hTDP1 cells + 20 nM CPT, ATP luminescence, 48 h; also: % is scaled to controls: 0 for no effect and ±100 for the full control effect; nearly all actives have a fitted effect of over 55% in size
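Chicken DT40 Tdp1-/- cells stably complemented with human TDP1 were seeded at 400 cells/well in medium containing 20 nM camptothecin, exposed to pin-transferred compounds, and grown at 37 °C for at least 48 hr. Viability was read as ATP luminescence.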
HT1080-NT tox = qHTS for induction of synthetic lethality in tumor cells producing 2HG: qHTS for the HT-1080-NT fibrosarcoma cell line. HT-1080-NT fibrosarcoma viability, CellTiter-Glo ATP luminescence, 48 h. Potency, µM (series often up to 46.1 µM), for the others: at the highest dose activity, negative = less viability, actives largely listed as cytotoxic. actives 1.6% (n = 360,000). AID 686970, 2013;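 also: NT is the 2HG producing partner of a matched IDH1 knockdown line; 0% = DMSO-treated cells and -100% = media-only wells without cells; nearly all actives have a fitted effect of over 55% in size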
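HT-1080-NT; 750 cells/well; 5% FBS RPMI; 48 h compound, 37 degrees C; CellTiter-Glo luminescence; curve fitting and curve-class assignment.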
HepG2 viability = qHTS for Inhibitors of TGF-b: Cytotox Counterscreen; HepG2 CAGA-GFP viability, ATP luminescence, 18 h; Potency, µM (titrated, usually from 46.1 µM), inactives show at the top dose activity change, negative = cytotoxicity, most hits filed as cytotoxic; actives 0.76% (n = 410,000)
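HepG2 CAGA-GFP cells (1000/well, DMEM with 1% FBS) received compound, then TGF-beta at 500 pg/mL final, and were incubated 18 hours at 37 degrees C. Viability was read by CellTiter-Glo luminescence. Media-only wells were set as complete cell-killing and DMSO as no toxicity.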
HT1080 IDH1KD tx = qHTS for induction of synthetic lethality in tumor cells producing 2HG: qHTS for the HT-1080-IDH1KD cell line; HT-1080 IDH1 knockdown viability, ATP luminescence, 48 h; Potency, µM (series often up to 46.1 µM), without a hit: at the highest dose activity, negative = toxicity, usual class: cytotoxic; actives 2% (n = 360,000);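 also: 0% = DMSO wells and -100% = cell-free medium wells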
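Luminescent ATP read-out (CellTiter-Glo, 10 min at room temperature) after 48 h compound exposure at 37 °C gave viability of IDH1-knockdown HT-1080 cells. Activity was normalised to DMSO and cell-free wells, then fitted as concentration-response curves.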
* hit, by the source's call; i = inactive; ? = inconclusive; nt = not tested or not shown. Calls follow the shape of the dose curve; as a rule, active = well fitted curve in the direction sought with a large enough effect; inconclusive = small, poorly fitted or top-dose-only effect, or another doubt; inactive = no such curve, though single readings can be large; an effect the other way counts as inactive or inconclusive. Potency is read from the fitted curve at half-maximal effect.

SMILES	TDP1 cell noCPT	TGFb SMAD3 inh	TDP1 cell CPT	HT1080-NT tox	HepG2 viability	HT1080 IDH1KD tx
COc1ccc(CCNC(=O)CCc2ccc(S(=O)(=O)NC(C)C)cc2)cc1	-19%	1%	-9%	-1%	3%	5%
Cc1cccc(N2CCN(C(=O)c3cc(S(=O)(=O)N4CCCC4)cn3C)CC2)c1C	?	?	23µM*	?	-2%	15µM*
COc1ccc(Cn2c(C3CC3)nc3ccc(NC(=O)C4CC4)cc3c2=O)cc1	?	0%	-24%	-19%	-8%	-20%
Cc1ccc(C)c(NC(=O)CCN2C(=O)c3ccccc3Sc3ncccc32)c1	18µM*	-11%	?	nt	-14%	nt
CC(=O)OC(C(=O)NCc1ccc(F)cc1)c1ccccn1 (centres undefined)	-5%	3%	6%	10%	-7%	13%
Cc1ccc(-n2c(-c3ccccc3)c[n+]3c2CCc2ccccc2-3)c(C)c1	0.037µM*	?	0.21µM*	23µM*	-26%	?
COc1ccc(OC)c(NC(=O)Cn2cc(C#N)c3ccccc32)c1	-2%	-1%	0%	5%	-3%	0%
CCN(CC)C(=O)c1sc(NC(=O)c2cc(-c3ccc(C)s3)nc3ccccc23)c(C(=O)OC)c1C	23µM*	?	?	6%	1%	3%
CNC(=O)c1c(NC(=O)Cc2coc3ccc(OC)cc23)sc2c1CCCC2	21µM*	13%	16µM*	nt	-17%	nt
CNC(C)C#Cc1ccc2sc3cccc(OC)c3c(=O)c2c1 (centres undefined)	15µM*	?	?	-2%	-8%	5%
COc1cc(NC(=O)c2c(OC)cccc2OC)ccc1NC(=O)c1cc2ccccc2o1	?	-1%	10µM*	-16%	-9%	-22%
COC(=O)[C@H]1[C@@H](C)N(Cc2ccccc2)C(=O)N[C@H]1c1cccc(C(F)(F)F)c1	?	-1%	-29%	0%	-1%	-2%
COC(=O)C(Sc1ccc(Cl)cc1)C1SC(=S)N(Cc2ccccc2)C1=O (centres undefined)	2.1µM*	?	2.9µM*	-16%	-55%	?
O=C(N/N=C/c1c[nH]c2ccc(Br)cc12)c1ccn(Cc2ccc(Cl)cc2)n1	21µM*	?	?	-22%	6%	?
COc1ccc(C(=O)C2CCCN(C(=O)c3csc(C(C)=O)c3)C2)c(C)c1 (centres undefined)	-18%	-7%	?	3%	-4%	-8%
COC(C[C@H]1O[C@@H]1C(=O)[C@H](C)OCc1ccccc1)OC	-14%	8%	?	-1%	-13%	-5%
O=c1nc(N/N=C/C=C/c2ccccc2)cn[nH]1	8.2µM*	1%	?	?	-7%	27%
C=CCn1c(C)cc(C(=O)Cn2c(C(C)O)nc3ccccc32)c1C (centres undefined)	9.2µM*	-5%	21µM*	0%	-15%	5%
CC(OC(=O)c1ccc(S(C)(=O)=O)c([N+](=O)[O-])c1)C(=O)NC1C2CC3CC(C2)CC1C3 (centres undefined)	nt	3.2µM*	nt	nt	-101%	nt
CC(=O)Nc1ccc(NC(=O)Nc2ccccc2)cc1	27%	-7%	-4%	11%	-33%	9%
O=C(Nc1ccc(F)cc1)C1C(c2ccccc2)C1(Cl)Cl (centres undefined)	?	16µM*	-25%	-14%	-31%	-9%
Cc1nc2n(c(=O)c1CCN1CCC(c3noc4cc(F)ccc34)CC1)CCC[C@@H]2O	nt	0%	nt	nt	-12%	nt
Cc1ccc(OCC(O)CN2CCN(c3ccc(C)cc3)CC2)cc1 (centres undefined)	?	-18%	?	1%	-26%	14%
CCCCn1c2c(c3ccccc31)CCc1nonc1-2	?	0%	-29%	2%	-15%	-1%
O=C(CNC(=O)OCc1ccccc1)NC(Cc1cnc[nH]1)C(=O)O (centres undefined)	16µM*	0%	?	5%	-6%	23%
SMILES	TDP1 cell noCPT	TGFb SMAD3 inh	TDP1 cell CPT	HT1080-NT tox	HepG2 viability	HT1080 IDH1KD tx
Cc1cccc(C)c1N1C(=O)c2ccccc2NC(=O)C1C(=O)NCC(C)C (centres undefined)	5%	nt	-5%	9%	nt	-1%
CCCS(=O)(=O)N1CC(=O)N(c2cc(C)cc(C)c2)C(C)(C(=O)NC2CCCCCC2)C1 (centres undefined)	-17%	0%	-12%	nt	-10%	nt
Cc1cccc(CNc2cc(-c3ccccc3C)ncn2)c1	6.5µM*	nt	15µM*	nt	nt	nt
CCCCN=C1NN=C(c2ccc3c(c2)OCCO3)CS1	-25%	6%	-28%	-19%	-24%	-14%
CCOc1ccccc1NC(=S)N1CCN(c2cccc(OC)c2)CC1	?	-19%	21µM*	-10%	0%	-21%
COc1ccccc1OCCNC(=O)CCC(=O)N1CCOCC1	1%	7%	1%	2%	6%	0%
Cc1ccc2c(C(=O)CCl)c(C)[nH]c2c1	2.6µM*	?	3.7µM*	?	-96%	21µM*
CCCC(=O)Nc1ccc(NC(=O)CCc2ccccc2)cn1	16µM*	-4%	16µM*	2%	-33%	-7%
OC[C@@H](O)C(O)[C@H](O)CO	-5%	nt	-5%	nt	nt	nt
COc1ccc(C2NCCc3c2[nH]c2ccccc32)cc1CN1CCc2cc(OC)c(OC)cc2C1C (centres undefined)	18µM*	-17%	?	18µM*	-44%	?

Screening data as filed in PubChem.
